± gives the standard deviation.
Each sequence was assayed on EfPiwi piRISC loaded with L1MC piRNA (26 nt) (assay: pre-steady-state target cleavage rate (min^-1); auxiliary factor: 500 nM Ephydatia muelleri Gtsf1; guide: L1MC piRNA 5'p-UAACUAAAUACUAUGCAAGCUGUAGG; MIWI and MILI are mouse PIWI proteins and EfPiwi is from a freshwater sponge; tags in brackets are library labels; higher = faster piRNA-guided slicing of the target).
Summary of the method: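 Reactions were run for 0–8 or 0–960 min at 33 °C in HEPES–potassium acetate buffer, combining 1 nM active affinity-purified piRISC with one synthetic guide, […] transcribed, DNA-blocked target RNA library and, in some cases, 500 nM GTSF1 partner protein. Sequencing of uncleaved targets followed, with normalisation to depth and to weakly complementary targets. Three trials were pooled, k3 was capped at 0.0001 min^-1, and the pre-steady-state cleavage rate was taken from a burst-and-steady-state fit.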

Sequence | pre-steady-state target cleavage rate
UCCUGGAACAGCUUGCAAUGUAUUUAGUUA | 0.00454 ± 0.0035
UCCUGGAAACAGCUUGCAUAGUAUUUAGUUA | 0.164 ± 0.034
UCCUGCUACAGCUUGGUUAGUAUUUAGUAA | 0.00273 ± 0.0024
UCCUGGAUGUGCAAGCAUAGUAUUUAGUUA | 0.00427 ± 0.0022
UCCUCCUACAGCUUGCAUAGUUAUUUAGUUA | 0.00556 ± 0.0031
UCCUCCUACAGCAACCAUAGUAUUUAGUUA | 0.00322 ± 0.0025
UCCUGGAACAGCUGCAUAGUAUUUAGUUA | 0.0362 ± 0.0095
UCCUGGAUCAGCUUGCAUAGAAUUUAGUUA | 0.00327 ± 0.0015
UCCUGGAUGAGCUUGCAUUGUAUUUAGUUA | 0.00376 ± 0.0029
UCCUGGUACACUUGCAUAGUAUUUAGUUA | 0.00407 ± 0.0024
UCCUGCUACAGGUUGCAUAGUAUAUAGUUA | 0.005 ± 0.0032
UCCUGGAUGUGCUUGCAUAGUAUUUAAGUUA | 0.0404 ± 0.015
UCCUGGAUCAGCUGGCAUAGUAUUUAGUUA | 0.0104 ± 0.0026
UCCUGGAUGUACUUGCAUAGUAUUUAGUUA | 0.00383 ± 0.0029
UCCUGGUACAGCUUGCAUAGUAUUUUCUAA | 0.0055 ± 0.0029
UCCUGGAUGUGGUAGCAUAGUAUUUAGUUA | 0.00356 ± 0.0033
UCCUGGAACAGCAUUGCAUAGUAUUUAGUUA | 0.015 ± 0.0044
UCCUGGAUGUGCUUGCAUCGUAUUUAGUUA | 0.00598 ± 0.0028
UCCUGGAUCAGGUUGCAUUGUAUUUAGUUA | 0.00567 ± 0.0021
UCCUCCUACUCCUUGCAUAGUAUUUAGUAA | 0.00518 ± 0.0033

Sequence | pre-steady-state target cleavage rate
UCCUGCUACAGCUUGCAAAGUAUUUUGUUA | 0.00625 ± 0.0028
UCCUGCUACAGCUUGCAUAGUAUUCUAGUUA | 0.0043 ± 0.002
UCCUGCUAGAGGUUGCAUAGUAUUUAGUUA | 0.00977 ± 0.0027
UCCUGCAAGAGCUUGCAUAGUAUUUAGUUA | 0.0267 ± 0.0065
UCCUGGAUGAAGCUUGCAUAGUAUUUAGUUA | 0.0366 ± 0.0082
UCCUGCUACAGCUUGGAUAGUAUUUUGUUA | 0.00556 ± 0.002
UCCUGGAUGAGCAUUGCAUAGUAUUUAGUUA | 0.008 ± 0.0029
UCCUGGUACAGCUCGCAUAGUAUUUAGUUA | 0.00967 ± 0.0034
UCCUGCUACAGCUUGCAAAGUAUUUAGUAA | 0.00434 ± 0.0016
UCCUGCAACUGCUUGCAUAGUAUUUAGUUA | 0.0198 ± 0.0044
UCCUGGAACAGCUUGCAUAGUAAAUAGUUA | 0.00589 ± 0.0023
UCCUGCUACAGCUUGCAUAAUAUUUAGUUA | 0.00444 ± 0.0021
UCCUGGUACAGCAUGCAUACUAUUUAGUUA | 0.00483 ± 0.0019
UCCUGGAACAGCUUGCAUAGUAUUUAGUUA [g2:g23:cont:t1A] | 0.0806 ± 0.018
UCCUCCUACAGCUUGCAUAGUCUUUAGUUA | 0.0068 ± 0.0025
UCCUCCUACAGCUUGGAUAGUAUUUAGUUA | 0.057 ± 0.012
UCCUCGAUCAGCUUGCAUAGUAUUUAGUUA | 0.121 ± 0.023
UCCUCCUACAGCUUGCUUUGUAUUUAGUUA | 0.0093 ± 0.0052
UCCUGGAUCAGCAUGCAUUGUAUUUAGUUA | 0.00421 ± 0.0021
UCCUGGAACAGCUUGCAAGUAUUUAGUUA | 0.00284 ± 0.0019
